Source: PubChem BioAssay (NCI)
Compounds without any hit were thinned out: in the full panel of roughly 83,000, 20% have a hit.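 Each cell line was grown in a 96-well plate and treated with one concentration of compound for 48 hours. Values below 10 were considered active.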 Unmarked numbers belong to inactive results. Activity calls are given as the source filed them.

How the values were obtained:
Experiment in all cases: NCI-60 one-dose screen, 48 h (100 = growth as untreated, 0 = no growth, -100 = all killed)
Settings in all cases: 10 µM unless noted
NCI-H226 lung = tested on: NCI-H226 lung
NCI-H322M lung = tested on: NCI-H322M lung
HOP-62 NSCLC = tested on: HOP-62 NSCLC
NCI-H460 lung = tested on: NCI-H460 lung
HOP-92 NSCLC = tested on: HOP-92 NSCLC
NCI-H522 lung = tested on: NCI-H522 lung
A549/ATCC NSCLC = tested on: A549/ATCC NSCLC
786-0 renal = tested on: 786-0 renal
COLO 205 colon = tested on: COLO 205 colon

Compound | growth (NCI-H226 lung) | growth (NCI-H322M lung) | growth (HOP-62 NSCLC) | growth (NCI-H460 lung) | growth (HOP-92 NSCLC) | growth (NCI-H522 lung) | growth (A549/ATCC NSCLC) | growth (786-0 renal) | growth (COLO 205 colon)
CS(=O)(=O)c1ccc(NC(=O)c2ccccc2)nc1 | 103% | 111% | 95.6% | 105% | 106% | 68.9% | 96.3% | 99.1% | 128%
O=C(/C=C(O)/C=C/c1cccc2[nH]ccc12)/C=C/c1cccc2[nH]ccc12 | 99.5% | 98.9% | 76.4% | 98.3% | 62.1% | 34% | 87.5% | 86% | 55.8%
COc1ccc2c(c1)/C(=N/c1n[nH]c(=S)s1)C(=O)N2 | 96.8% | 91.8% | 99.9% | 92.9% | 92.8% | 76.3% | 83.7% | 105% | 118%
Cc1nnc(-c2ccc3c(c2)nc(/C=C/c2ccccc2)n3C2CCCCC2)o1 | 104% | 85.9% |  | 82.4% | 79.7% | 68.6% |  | 92.2% | 79.7%
N#Cc1cccc(C2C3=C(COC3=O)N(CCO)c3cc4c(cc32)OCO4)c1 (centres undefined) | 74.9% | 49.3% | 32.2% | 14.8% | 42.4% | 17% | 39.5% | 24.9% | 8.4% (active)
CCN(CC)CCN1C(=O)c2c(c(C)c3c(oc4ccc(OC)cc43)c2C)C1=O | 14.3% | 95.2% | 93.7% | 74.3% | 84.7% | 95% | 94.5% | -30% (active) | 96.1%
CN1CCN(C(=O)C(C)(C)c2ccc(C(=O)Nc3cn4cc(-c5ccncc5)ccc4n3)cc2)CC1 | 9.69% (active) | 17% | 4.05% (active) | 10.8% | 3.02% (active) | -1.24% (active) | 10.2% | -19.9% (active) | 2.48% (active)
COC(=O)c1c2c(c(C)[n+]([O-])c1C)C(=O)C(NCc1ccc(OC)cc1)=CC2=O | 81.7% | 6.55% (active) | 47.7% | 10.2% | 36.9% | -5.69% (active) | 4.4% (active) | 54.2% | -45.2% (active)
Nc1nc(NC(=O)Nc2ccc(C(=O)O)cc2)nn1-c1ccc(S(N)(=O)=O)cc1 | 92.1% | 90.4% | 93.6% | 95.6% | 78.3% | 97.7% | 82.8% | 97.8% | 111%
O=C(Nc1ccc(Cl)cc1)Oc1c(Cl)c(Cl)c(Cl)c(Cl)c1Cl | 89.6% | 95.2% | 85.6% | 101% | 41% | 83.2% | 93.3% | 94.7% | 105%
CN(C)S(=O)(=O)Oc1ccc(-c2sc3cc(OS(=O)(=O)N(C)C)ccc3c2C(=O)c2ccc(OCCN3CCCCC3)cc2)cc1 | 64.6% | 87.9% | 49.8% | 32.2% | 28.5% | 39.6% | 52.7% | 21.5% | 36.1%
COc1cc(NC(=O)c2cncnc2Nc2ccc3c(ccn3Cc3ccccn3)c2)cc(OC)c1 | 76.1% | 76.4% | 43.9% | 20.5% | 54.2% | 38.9% | 53.9% | 49.4% | 44.9%
O=C(Nc1ncc(Cc2cc(C(F)(F)F)ccc2Cl)s1)c1cccs1 | 76.5% | 65.5% | 42.5% | 32.2% | 47.1% | 35.2% | 37.8% | 79.6% | 56.2%
CCOC(=O)C(=CNc1cnc(Nc2ccc(N3CCOCC3)cc2)nc1Oc1ccc(OC)cc1)C(=O)OCC | 70.3% | 39.7% |  | 2.03% (active) | 30.3% | 76.3% | 22.2% | 30.8% | 65.9%
O=C1/C=C/[C@@H](O)[C@@H]2C[C@@H](O)C[C@H]2/C=C/CCC[C@@H](O)CCO1 | 77.3% | 99.3% | 103% | 110% | 98% | 108% | 89.3% | 61.5% | 114%
O=C(/C=C/c1ccc(Cl)cc1)c1cccc(OCCCOc2cccc(C(=O)/C=C/c3ccc(Cl)cc3)c2)c1 | 104% | 103% | 107% | 102% | 120% | 96.2% | 92.7% | 102% | 113%
COc1ccc(/C=C/C(c2cc(OC)c(OC)c(OC)c2)n2cncn2)cc1 (centres undefined) | 76% | 61.2% | 41.8% | 22.1% | 40.3% | 28.4% | 35.5% | 39.6% | 30.7%
Cc1ccc2nc(/C(C#N)=C(/CCCO)NC(Cc3ccccc3)C(=O)OCc3ccccc3)[nH]c(=O)c2c1 (centres undefined) | 103% | 94.4% | 88.2% | 110% | 108% | 112% | 114% | 93.9% | 87.8%
